According to PubChem BioAssay (NCATS):
Results filed as inconclusive are left out. Calls of active or inactive are those of the source. Calls follow the shape of the dose curve; as a rule, active = well fitted inhibition curve with a large enough effect; inconclusive = small, poorly fitted or top-dose-only effect, or effect the other way; inactive = flat fitted curve, though single readings scatter.

Assay: qHTS for Inhibitors of Plasmodium falciparum (GB4) proliferation (AID 504315); also: nearly all actives have a fitted effect of over 50% in size;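 as to activity change, negative = inhibition: 0% = DMSO vehicle and -100% = 0.29 µM artemisinin control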
Settings: P. falciparum GB4 in erythrocytes, SYBR Green DNA, 72 h; series mostly up to 6.7 µM; activity change, negative = inhibition: at the top concentration
Excerpt: Plasmodium falciparum is a virulent malarial parasite that kills 1-2 million people worldwide each year. Malaria not only inflicts tremendous suffering and morbidity on the human population, but has dramatically influenced the course of civilization with profound sociological and economic implications (Shah, S. 2010). Transmitted by mosquitoes, the sporozoite form of the parasite enters the blood stream to infect hepatocytes, where they become merozoites that infect red blood cells (erythrocytes). Within erythrocytes, merozoites begin a […] cycle of growth and division, after which the parasite is released to infect new red blood cells. Gametocytes, which form within erythrocytes as well, circulate in the bloodstream and are ingested by the mosquito, thereby completing the life cycle (see CDC website). To profile malarial lines for differential chemical responses and to identify inhibitors of malarial growth, an assay that measures P. falciparum growth and replication within erythrocytes was employed. This assay uses a DNA binding fluorescent dye (SYBR Green) to detect parasite DNA following cell lysis. Because mature erythrocytes lack DNA, only Plasmodium-derived DNA is detected. The P. falciparum line cp250, derived from a malarial isolate from Cambodia, (Mu, J., et al. 2010) was added to the panel of lines, Dd2, HB3, 7G8 and GB4 in this study. Laboratory of Assay Development and Screening Technology [ADST] and NIH Chemical Genomics Center [NCGC] Boston University, Chemistry Department, Center for Chemical Methodology and Library Development [CMLD-BU] NIH National Institute of Allergy and Infectious Diseases [NIAID]
ADST Assay Protocol Summary: The 1536-well SYBR Green viability assay was based on the method of Bennett et al (2004) and described previously in 1536-well format (Yuan J., et al. 2009). For screening 3 ul culture medium was dispensed into 1536 well black clear bottom plates (Aurora Biotechnologies) using a Multidrop Combi (Thermo Fisher Scientific Inc.), 23 nL compounds in DMSO were added by a pin transfer (Cleveland, P.H. and Koutz, P.J, 2005) using a pin tool-based delivery system (Kalypsys), and 5 ul of erythrocytes infected with P. falciparum one of five lines (cp250, Dd2, HB3, 7G8 or GB4, 0.3% parasitemia, 2.5% hematocrit final concentration) were added. The plates were incubated at 37C in a humidified incubator in 5% CO2 for 72 h, and 2 ul lysis buffer (20 mM Tris HCl, 10 mM EDTA, 0.16% saponin, 1.6% triton X, 10X SYBR Green I (supplied as 10,000X final concentration by Invitrogen) was added to each well. The plates were mixed for 25 sec with gentle shaking and incubated overnight at room temperature in the dark. The following morning, fluorescence intensity at 485(14) nm excitation and 535(25) nm emission wavelengths was measured on an EnVision (Perkin Elmer) plate reader. Plate reads were normalized relative to the control inhibitor (0.29 uM artemisinin) and vehicle (DMSO) wells present on each plate and then corrected by an algorithm using vehicle-only control plates at the beginning and end of the compound plate stack. References Shah, S. (2010). The Fever: how malaria has ruled humankind for 500,000 years. New York, Sarah Crichton Books. CDC web site, http://www.cdc.gov/malaria/about/biology/index.html Mu, J., Myers, R.A., Jiang, H., Liu, S., Ricklefs, S., Waisberg, M., Chotivanich, K., Wilairatana, P., Krudsood, S., White, N.J., et Plasmodium falciparum genome-wide scans for positive selection, recombination hot spots and resistance to antimalarial drugs Nature Genetics 2010, 42, pp 268-271 Bennett TN, Paguio, M., Gligorijevic, B., Seudieu, C., Kosar, A. D., Davidson, E., and Roepe, P. D. Novel, rapid, and inexpensive cell-based quantification of antimalarial drug efficacy Antimicrobial Agents Chemother. 2004, 48(5): pp 1807-10 Yuan J, Johnson RL, Huang RL, Wichterman J, Jiang HY, Hayton K, Fidock DA, Wellems TE, Inglese J, Austin CP, Su XZ. […]
Potency is read from the fitted curve at half-maximal effect.

Activity change, negative = inhibition, inactive:
CCN1C(=NCc2ccc3c(c2)OCO3)NC(CCc2ccccc2)C(C(=O)OC)=C1C (stereo not given) -5.67%, C=CCOC(=O)N[C@@H](Cc1ccccc1)C(C(=O)OC)=C(C)NCc1ccccc1 4.7%, Cc1cc2c(nc1C)CCCN2CC(O)CN1CCCc2nc(-c3ccc(Br)cc3)ccc21 (stereo not given) 1.32%, O=C1CCCC=C1C(CCc1ccccc1)OC(=O)c1ccc(Br)cc1 (stereo not given) 9.74%, CC(CCN1CCCc2nc(C)c(C)cc21)=NO[C@@H](C)c1cc(-c2c(C)cc(C)cc2C)no1 7.56%, CC(=O)C1=C(C)N(CC#C[Si](C)(C)C)C(=O)N(C(C)=O)C1c1ccccc1 (stereo not given) -0.207%, CCCCC#C[C@@H]1C=C[C@H](Oc2ccc(C(=O)OC)cc2)[C@@H](COC(=O)OCC)O1 -2.37%, COc1cccc(CO[C@H]2C=C[C@@H](c3ccccc3)O[C@H]2CO)c1 -0.813%, C[C@@H]1CC2=CCCC2[C@]2(O1)C(=O)Nc1cccc(Br)c12 (stereo not given in full) 3.38%, C=CC[C@@H]1C=C[C@@H](ON=C2[C@H]3CCn4c(=O)n(-c5ccccc5)c(=O)n4[C@@H]3[C@H](O)[C@@H]3O[C@H]23)[C@@H](CO)O1 11.2%, COc1cccc([C@@H]2[C@@H](C)CC[C@@H]3C(=O)NC[C@H](O)CN32)c1 12.5%, CC(CCN1CCCc2nc(C)c(C)cc21)=NOC[C@@H](O)[C@H]1O[C@@H]2OC(C)(C)O[C@H]2[C@@H]1O -15.1%, C=CCOC(=O)N[C@@H](CC(C)C)C(C(=O)OC)=C(C)NCc1ccccc1 1.31%, C=C(C)CCCN1C=C(C(C)=O)C(c2ccccc2)NC1=O (stereo not given) 5.12%, Cc1cccc(C)c1Nc1oc(-c2ccccc2)nc1C(C)(C)C 0.513%, CCN1C(=O)[C@@H]2[C@H]3[C@H](O)[C@H](O)CC(=NOC[C@@H](O)[C@H]4O[C@@H]5OC(C)(C)O[C@H]5[C@@H]4O)[C@@H]3CC[C@H]2C1=O 19%, COC(=O)N1[C@H]2CC[C@@]3(C)C=C(C)O[C@]1(C)C3c1ccccc12 -6.74%, C[C@@H]1C=CCC(=O)OC[C@H](C)C(=O)OC[C@H]2O[C@H]1C=C[C@H]2O 1.21%, O=C(NN=C1C[C@@H](O)[C@H](O)[C@H]2[C@@H]3C(=O)N(Cc4ccc5c(c4)OCO5)C(=O)[C@@H]3CC[C@H]12)OCc1ccccc1 0.653%, COc1ccc(-c2nc(-c3ccccc3)oc2NC2CCCCC2)cc1 10.2%, COC(=O)CC=C1c2ccc(F)cc2[C@@H](OC)[C@@H]1C 1.2%, CC(=O)OC[C@H]1O[C@@H](ON=C(C)CCN2CCCCc3nc(C)c(C)cc32)[C@H](OC(C)=O)[C@@H](OC(C)=O)[C@H]1OC(C)=O -2.24%, CCOC(=O)NN=C1C[C@@H](O)[C@@H](O)[C@@H]2[C@H]3C(=O)N(Cc4ccc5c(c4)OCO5)C(=O)[C@@H]3CC[C@@H]12 7.77%, O=C(C=Cc1cccc([N+](=O)[O-])c1)c1ccccc1 5.53%, CC(=CC[Si](C)(C)C)CCC=O -6.08%, COc1cccc(CO[C@H]2C=C[C@@H](c3ccccc3)O[C@H]2CBr)c1 -6.75%, COC(=O)C1=C(C)N(CC2CC2)C(=NCCc2cccnc2)NC1c1ccccc1 (stereo not given) -6.23%, COCCN1C(=O)NC(CCc2ccccc2)C(C(=O)OC)=C1C (stereo not given) -13%, CC1=C[C@@H](C)O[C@@]2(C1)C(=O)Nc1cccc(Br)c12 -7.52%, COC(=O)C(C(=O)OC)[C@H]1c2ccccc2[C@@H]2C(=C[C@@H](C)[C@H]3C(=O)N(c4ccccc4)C(=O)[C@H]32)N1C(=O)OC 2.14%, CC[C@H](C)[C@@H](NC(=O)O[C@@H]1C(=O)c2ccc(OC)cc2O[C@H]1c1ccc2c(c1)OCO2)C(=O)OC 4.84%

Potency, inactive:
COCCN1C=C2C(=O)C(C)(OC(=O)C3CCCC3)C(=O)C(c3ccccc3)=C2C=C1CCCC(=O)OC (stereo not given), C=CCN1c2ccccc2[C@]23C[C@@H](C(=O)OC)N(C(=O)OCC)C2=NC(C(=O)OC)=C(C(=O)OC)[C@H]13, COC(=O)C[C@H]1c2ccccc2C2=C(C[C@@H](C)[C@H]3C(=O)N(c4ccccc4)C(=O)[C@@H]23)N1C(=O)OC, COCCN1C(=O)N[C@@H](CCc2ccccc2)[C@H](C(C)=O)[C@H]1C, COC(=O)C1=C(C(=O)OC)[C@@H]2N(C)c3ccc(OC)cc3[C@@]23C[C@@H](C(=O)OC)N(C(=O)c2cc(C)oc2C)C3=N1

Potency, active:
COc1ccc(-c2nc3c(c4c2C[C@H](c2ccccc2)OC4)CN(S(=O)(=O)c2ccc(C)cc2)CC3)c(C)c1 1690 nM, CCN1C(=NCc2cccc(C(F)(F)F)c2)NC(c2cccc(C(F)(F)F)c2)C(C(=O)OC)=C1C (stereo not given) 95.3 nM, C=C(CO[C@@H]1C=C[C@@H](c2ccccc2)O[C@@H]1COC)c1ccccc1 1510 nM, O=C1c2ccccc2C(=O)N1CCCC[C@]12Cc3c(ccc4ccccc34)[C@H](O1)c1c(cc(-c3ccccc3)oc1=O)O2 536 nM
